Compound activity as filed in PubChem.
TDP1 cell CPT: DT40-hTDP1 cell growth loss with CPT | chicken DT40 Tdp1-/-;hTDP1 cells + 20 nM CPT, ATP luminescence, 48 h | Potency, µM (series often up to 46.2 µM), for the others: top-dose activity change, negative = growth inhibition, hits mostly inhibitors | 420,000 tested, 12% active | AID 686979; also: potency is read from the fitted curve at half-maximal effect; nearly all actives have a fitted effect of over 55% in size
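Chicken DT40 Tdp1-/- cells stably complemented with human TDP1 were seeded at 400 cells/well in medium containing 20 nM camptothecin, exposed to pin-transferred compounds, and grown at 37 °C for at least 48 hr. Viability was read as ATP luminescence.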
HT1080-NT tox: kills 2HG-producing HT-1080-NT fibrosarcoma cells; HT-1080-NT fibrosarcoma viability, CellTiter-Glo ATP luminescence, 48 h; Potency, µM (doses to about 46.1 µM), without a hit: at the highest dose activity, negative = less viability, most hits filed as cytotoxic; 360,000 tested, 1.6% active;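 also: NT is the 2HG producing partner of a matched IDH1 knockdown line; potency is read from the fitted curve at half-maximal effect; 0% = DMSO-treated cells and -100% = media-only wells without cells; nearly all actives have a fitted effect of over 55% in size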
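Fibrosarcoma NT cells, 750 per well in 5% FBS RPMI, were exposed to compound for 48 hours. Viability: CellTiter-Glo luminescence.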
IL-1B inflam inh: blocks inflammasome-driven IL-1 beta release; THP-1 LPS/ATP IL-1B secretion, AlphaLISA, 16 h; active compounds read low; activity change, % at 57.5 µM; 360,000 tested, 4.7% active; AID 743279; in the data active = activity change below about -50%; inconclusive = mostly about -30% to -49%
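Secreted IL-1B measured by AlphaLISA bead assay after 16 h compound exposure of THP-1 cells; compounds (final up to 57.5 uM) added 1 h before LPS (250 ng/mL) and ATP (1.25 mM) stimulation; lower signal means less secretion.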
HT1080 IDH1KD tx: kills HT-1080 cells with IDH1 knockdown; AID 686971; Potency, µM (doses to about 46.1 µM), without a hit: at the highest dose activity, negative = toxicity, hits mostly cytotoxic; 360,000 tested, 2% active; HT-1080 IDH1 knockdown viability, ATP luminescence, 48 h;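 also: potency is read from the fitted curve at half-maximal effect; 0% = DMSO wells and -100% = cell-free medium wells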
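% activity derives from luminescence (CellTiter-Glo), normalised to DMSO and no-cell wells. HT-1080-IDH1KD cells, 750/well, had 48 h compound exposure at 37 °C.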
TDP1 cell noCPT: qHTS for Inhibitors of human tyrosyl-DNA phosphodiesterase 1 (TDP1): qHTS in cells in absence of CPT | DT40 Tdp1-/- hTDP1 cells, no CPT, ATP luminescence, 48 h | Potency, µM (highest dose often 46.2 µM), for inactives: top-dose activity change, negative = growth inhibition, hits mostly inhibitors | 420,000 tested, 15% active | AID 686978, 2013; also: potency is read from the fitted curve at half-maximal effect; nearly all actives have a fitted effect of over 55% in size
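Growth of hTDP1-complemented DT40 Tdp1-knockout cells is measured by ATP luminescence after at least 48 hr compound exposure at 37 °C, with DMSO substituting for the 20 nM CPT used in the parallel screen.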
* marks the source's active call; other numbers are inactive results; ? = inconclusive; . = no result given; [ ] = dose if it differs, or a comment. Compounds with a hit are over-represented: about 19% of the library has one in this group of screens. Unless noted, calls follow the shape of the dose curve; as a rule, active = well fitted curve in the direction sought with a large enough effect; inconclusive = small, poorly fitted or top-dose-only effect, or another doubt; inactive = no such curve, though single readings can be large; an effect the other way counts as inactive or inconclusive. Unless noted, % is scaled to controls: 0 for no effect and ±100 for the full control effect.

SMILES	TDP1 cell CPT	HT1080-NT tox	IL-1B inflam inh	HT1080 IDH1KD tx	TDP1 cell noCPT
Cc1cccc(CN2CCN(C(c3ccccc3)c3ccc(Cl)cc3)CC2)c1 (centres undefined)	?	?	20	?	7.3µM*
COc1ccc(CNC(=O)CCS(=O)(=O)c2ccc3c(c2)CC(C)N3C(=O)C2CC2)cc1 (centres undefined)	15µM*	-14%	-14	?	3.7µM*
Cc1cc(-c2ccnc(-n3ncc(C(=O)NCC4COCCO4)c3C)n2)c(C)s1 (centres undefined)	?	.	.	.	4.1µM*
CCC1CN(C(=O)N2CCC(C(=O)NCc3ccc(OC)cc3OC)CC2)c2ccccc2O1 (centres undefined)	?	1%	-16	-5%	-28%
C=CCn1c(=O)c(C(=O)Nc2ccc(C)cc2)c(O)c2ccccc21	18µM*	-2%	38	3%	12µM*
CCSc1nnc(C(C)NS(=O)(=O)c2cccc(Cl)c2C)n1C (centres undefined)	-1%[9.04 µM]	.	.	.	-1%
Cc1noc(/C=C/c2ccccc2F)c1S(=O)(=O)N1CCC(C(=O)NCC(C)c2ccccc2)CC1 (centres undefined)	-12%	.	.	.	-28%
CC(C)(C)n1nnnc1C(c1cc2ccccc2o1)N1CCCCC1 (centres undefined)	?	15%	-24	3%	?
COCCNC(=O)CN1C(=O)c2cccnc2Oc2ccc(Cl)cc21	-1%	.	.	.	-11%
Cc1ccc(NC2=C(Cl)C(=O)OC2OC(=O)c2ccccc2)c(C)c1 (centres undefined)	?	-20%	?	-2%	?
Cc1sc2ncnc(NC3CCN(Cc4ccccc4)CC3)c2c1C	2.6µM*	?	?	?	3.7µM*
COc1cccc(NC(=O)CN(C)C(=O)c2ccc3[nH]c4c(c3c2)CC(C)CC4)c1 (centres undefined)	?	-7%	?	-20%	?
Cn1c(=O)c2cc(NC(=O)NCCc3cccs3)ccc2n1Cc1ccccc1	?	-20%	-9	-26%	26%
CCOc1ccc2nc(SCC(=O)NCc3ccc(OC)c(OC)c3)[nH]c2c1	15µM*	5%	-7	3%	?
CC(Sc1nnc(-c2ccccc2)n1C)C(=O)NCc1ccco1 (centres undefined)	-26%	.	.	.	-16%
COc1ccc(OCCn2cnc3ccccc32)cc1	-6%	7%	-1	1%	?
CCOc1ccccc1Nc1sc(C(=O)c2ccccc2)c(N)c1S(=O)(=O)c1ccc(C)cc1	?	.	.	.	5.8µM*
Cc1ccccc1-c1cc(C(=O)n2cccn2)c2cc(Cl)ccc2n1	?	?	50	10µM*	-13%
Cc1ccc(S(=O)(=O)N2CCCc3cc(NC(=O)c4ccc(C(F)(F)F)cc4)ccc32)cc1	?	.	.	.	21µM*
Cc1cc2cc(C(=O)N3CCc4c([nH]c5ccccc45)C3c3ccccn3)ccc2o1 (centres undefined)	?	-16%	-25	?	18µM*
CSc1nn(CC(=O)Nc2cc(C)ccc2C)c(N)c1S(=O)(=O)c1ccccc1	?	.	.	.	6.5µM*
O=C(CSc1ncc(-c2ccccc2)n1-c1ccccc1)NCc1ccco1	?	7%	-2	-24%	16µM*
CC1(C(=O)NS(=O)(=O)c2ccc3c(c2)CCO3)CCN1C(=O)COc1ccc(Cl)cc1 (centres undefined)	-2%	14%	4	22%	-21%
O=C(Nc1cccc(F)c1)N1CC[C@@]2(CCCN(C(=O)c3cnccn3)C2)C1	-2%	.	.	.	-18%
O=C(NCCc1ccccc1)c1ccc2c(c1)N(Cc1ccc(F)cc1Cl)C(=O)CS2	-27%	.	.	.	-25%
Cc1ccc(C(C)C)c(OCC(=O)NNCC(=O)Nc2cccc(F)c2)c1	15µM*	0%	?	-8%	15µM*
COc1ccc(S[C@@H](CCN2CC[C@H](C)CCC2=O)c2ccccc2)cc1	10µM*	-24%	?	-9%	15µM*
